Experimental data reported in ChEMBL document CHEMBL4513146, “CO-ADD screening of Karazin Kharkiv National University (Ukraine) compounds”.
Results with a measured potency or affinity are listed apart.

Tested on: Candida albicans
Conditions: Concentration 32 ug.mL-1; ASSAY_TEST Inhibition of Fungal Growth; detection method Absorption (OD530)

SMILES	Inhibition
CSc1cccc(NC(=O)Cn2nc3c(SCc4ccc(Cl)cc4)nccn3c2=O)c1	19.01%
Cc1ccc(-n2ccn3c(=O)n(Cc4cccc(Cl)c4)nc3c2=O)cc1C	1.08%
COc1ccccc1NC(=O)Cn1c(=O)c2nnc(C(C)C)n2c2ccccc21	-0.06%
Cc1cccc(C)c1NC(=O)CSc1nnc2c3cc(-c4ccc(F)cc4)nn3ccn12	4.52%
CCc1ccc(N(Cc2ccc(C)cc2)S(=O)(=O)c2cccn3c(CC)nnc23)cc1	5.38%
Cc1ccc(Cn2nc3c(=O)n(-c4cccc(F)c4)ccn3c2=O)cc1	5.68%
Cc1ccc(NC(=O)Cn2nc3ccc(SC(C)(C)C)nn3c2=O)c(Cl)c1	7.14%
Cc1ccc(Cl)cc1NC(=O)Cn1nc2c(N3CCOCC3)nc3ccccc3n2c1=O	3.17%
COc1cccc(Oc2nccn3c(=O)n(CC(=O)Nc4ccc(OC)c(Cl)c4)nc23)c1	1.52%
O=C(Cn1nc2ccc(Sc3cccc(F)c3)nn2c1=O)Nc1cccc(C(F)(F)F)c1	0.5%
CCc1nnc2c(=O)n(CC(=O)Nc3ccc(C#N)cc3)c3ccccc3n12	10.64%
COc1cccc(Oc2nccn3c(=O)n(CC(=O)Nc4ccccc4C(F)(F)F)nc23)c1	1.07%
Cc1nnc2c(SCC(=O)Nc3ccc(C#N)cc3)nc3ccccc3n12	-1.44%
CC(C)c1ccc(N(Cc2cc(F)cc(F)c2)S(=O)(=O)c2cccn3cnnc23)cc1	0.58%
COc1ccc(NC(=O)Cn2nc3ccc(SCc4ccc(Cl)cc4)nn3c2=O)cc1Cl	38.9%
Cc1ccc(-c2ccc3nn(CC(=O)Nc4ccc(C#N)cc4)c(=O)n3n2)cc1C	3.47%
Cc1ccc(NC(=O)Cn2nc3c(Oc4ccccc4)nccn3c2=O)c(Br)c1	0.27%
O=c1c2nnc(SCc3ccc(F)cc3)n2ccn1-c1ccc(Br)cc1	2.87%
CCCCOc1ccc(-c2cc3c4nnc(SCC(=O)Nc5ccccc5F)n4ccn3n2)cc1	7.26%
CCCCc1ccc(NC(=O)Cn2nc3c(Sc4ccccc4CC)nccn3c2=O)cc1	24.82%

SMILES	Inhibition
CC(C)CCn1c(=O)c2ccc(C(=O)NC3CCCC3)cc2n2c(=O)n(CC#N)nc12	2.41%
Cc1ccc(NC(=O)Cn2c(=O)c3nnc(C)n3c3ccccc32)cc1C	0.69%
CCc1ccc(N(Cc2ccccc2)S(=O)(=O)c2cccn3c(CC)nnc23)cc1	13.04%
O=c1c2sccc2n2c(=O)n(Cc3ccc(F)cc3)nc2n1CCc1ccccc1	0.78%
Cc1cccc(NC(=O)Cn2nc3c(SCc4ccc(Cl)cc4)nccn3c2=O)c1C	5.99%
CCOc1ccc(-n2ccn3c(SCC(=O)Nc4ccc(C)cc4Cl)nnc3c2=O)cc1	5.12%
Cc1ccc(Nc2cc(C)n3c(=O)n(Cc4cc(=O)n5ccccc5n4)nc3n2)cc1F	-0.76%
COc1cccc(NC(=O)Cn2nc3ccc(SCc4ccc(Cl)cc4)nn3c2=O)c1	11.57%
Cc1ccc(NC(=O)Cn2nc3ccc(SC(C)(C)C)nn3c2=O)cc1C	5.53%
O=C(CSc1nnc2c(=O)n(-c3ccccc3)ccn12)c1ccc(F)cc1	4.07%
O=C(Cn1nc2c(N3CCOCC3)nccn2c1=O)Nc1ccc2c(c1)OCO2	1.5%
O=C(Cn1nc2c(N3CCN(c4ccccc4)CC3)nccn2c1=O)Nc1ccc2c(c1)OCO2	4.15%
CCc1nnc2c(S(=O)(=O)N(Cc3ccc(F)cc3)c3ccc(Cl)cc3)cccn12	3.47%
COc1ccc(CNC(=O)Cn2nc3c4cc(-c5ccc(Cl)cc5)nn4ccn3c2=O)cc1	1.19%
COc1ccc(Cl)cc1NC(=O)Cn1nc2c(Sc3ccc(C)cc3C)nccn2c1=O	2.63%
O=C(CSc1nnc2c(=O)n(-c3cccc(F)c3)ccn12)c1ccc(F)cc1	4%
CCOc1ccc(-n2ccn3c(SCC(=O)c4ccc(OC)c(OC)c4)nnc3c2=O)cc1	3.75%
CC(C)c1nnc2c(SCC(=O)Nc3ccc(Br)cc3)nc3ccccc3n12	0.48%
CC(C)CCNC(=O)CSc1nnc2c3cc(-c4ccccc4)nn3ccn12	4.42%
